The panel holds about 83,000 compounds, 20% with a hit somewhere; the sample as a whole holds those more often.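 96-well plates, one dose, 48 hours. Percent growth reported; active if below 10.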 Values without a mark were called inactive. Calls of active or inactive are those of the source.
Key:
Assay in all cases: NCI-60 one-dose screen, 48 h (100 = growth as untreated, 0 = no growth, -100 = all killed)
Details in all cases: 10 µM unless noted
[1] = tested on: NCI-H23 lung
[2] = tested on: NCI-H226 lung
[3] = tested on: NCI-H322M lung
[4] = tested on: HOP-62 NSCLC
[5] = tested on: NCI-H460 lung
[6] = tested on: HOP-92 NSCLC
[7] = tested on: NCI-H522 lung
[8] = tested on: A549/ATCC NSCLC
[9] = tested on: 786-0 renal
[10] = tested on: COLO 205 colon
[11] = tested on: DU-145 prostate
[12] = tested on: K-562 leukemia
[13] = tested on: MALME-3M melanoma
[14] = tested on: MDA-MB-231 breast
[15] = tested on: RXF 393 renal
[16] = tested on: SF-268 CNS
[17] = tested on: SF-295 CNS
[18] = tested on: SF-539 CNS
[19] = tested on: UACC-257 melanoma
[20] = tested on: M14 melanoma

| SMILES | growth [1] | growth [2] | growth [3] | growth [4] | growth [5] | growth [6] | growth [7] | growth [8] | growth [9] | growth [10] | growth [11] | growth [12] | growth [13] | growth [14] | growth [15] | growth [16] | growth [17] | growth [18] | growth [19] | growth [20] |
| --- | --- | --- | --- | --- | --- | --- | --- | --- | --- | --- | --- | --- | --- | --- | --- | --- | --- | --- | --- | --- |
| O=S(=O)(NCCNc1nccc(-c2c(-c3cccc(O)c3)nc3occn23)n1)c1cccc(F)c1 | 97.9% | 105% | 97.3% | 121% | 95.9% | 93% | 81.1% | 92.6% | 91.5% | 30.1% | 104% | 70.8% | 4.35% (active) | 69.4% | 91.6% | 93.1% | 106% | 111% | 39.7% | 35.9% |
| O=C(N/N=C/c1cc2ccccc2n2nnnc12)Nc1ccccc1 | 100% | 103% | 105% | 100% | 105% | 105% | 93.6% | 97.7% | 91.5% | 108% | 103% | 95.1% | 106% | 105% | 103% | 101% | 104% | 106% | 111% | 102% |
| O=C(Nc1ccc(Cl)cc1)c1cc(NCc2cc(O)ccc2O)ccc1O | 93.2% | 95.2% | 94.9% | 102% | 98.7% | 80.4% | -59.7% (active) | 80.7% | 95.6% | 105% | 100% | 41.9% | 80.2% | 69.1% | 67.1% | 77.2% | 116% | 43.5% | 77.3% | 102% |
| O=C(/C=C(/C=C/c1coc2ccccc12)OB(F)F)/C=C/c1coc2ccccc12 | 93.9% | 105% | 103% | 113% | 87.7% | 91% | 90.6% | 91.6% | 102% | 95.9% | 99.1% | 72% | 94.5% | 101% | 109% | 93.4% | 101% | 110% | 92.3% | 96% |
| COc1cccc(-c2nc3occn3c2-c2ccnc(NCCNS(=O)(=O)c3cccc4ccccc34)n2)c1 | 103% | 99.6% | 104% | 103% | 101% | 122% | 102% | 105% | 97.8% | 96% | 107% | 95.1% | 111% | 112% | 102% | 96.8% | 106% | 109% | 104% | 117% |
| N#Cc1cc(-c2nc3ccccc3s2)c(=O)n(NS(=O)(=O)c2ccccc2)c1N | 102% | 85.7% | 108% | 90.1% | 106% | 104% | 94.2% | 117% | 106% | 122% | 116% | 104% | 112% | 91% | 113% | 97.4% | 111% | 100% | 111% | 107% |
| COc1ccc(C(=O)NNc2nc(Cl)nc(N3CCN(C(c4ccccc4)c4ccccc4)CC3)n2)cc1 | 3.63% (active) | 90.1% | 57.6% | 86.5% | 101% | 74% | -33% (active) | 92.6% | 69.1% | 60.5% | 67.7% | -16.5% (active) | 46.3% | -1.74% (active) | 9.64% (active) | 86.6% | 96.8% | 33.4% | 65.2% | 31.3% |
| COc1cc(/C=C/c2cc(O)c(C(C)=O)c(O)c2)cc2c1O[C@]1(C)CC[C@@H](O)C(C)(C)[C@H]1C2 | 73.6% | 89% | 76.2% | 52.7% | 76.3% | 95.5% | 79% | 81.4% | 7.29% (active) | 94.5% | 74.5% | 31.6% | 65.8% | 37.6% | -19.4% (active) | 55.8% | 8.72% (active) | 9.14% (active) | 76.4% | 51.5% |
| CCCCCN1C=C/C(=C\C(=O)n2ccc3ccccc32)c2ccccc21 | 77% | 70.3% | 87.7% | 81.9% | 91% | 83.3% | 77% | 89.4% | 94.8% | 89.4% | 101% | 75% | 81.7% | 93.2% | 103% | 92.5% | 87.7% | 102% | 97.9% | 92% |
| Nc1c(C(=O)Nc2cccc3cnccc23)sc2nc3c(cc12)CN(Cc1ccccc1)CC3 | 99.9% | 92.5% | 96.9% | 98.7% | 109% | 96.4% | 97.2% | 107% | 109% | 112% | 109% | 96.5% | 101% | 89.1% | 103% | 103% | 106% | 107% | 124% | 102% |
| CCNC(=O)Oc1ccc(/C(=C(\C)c2ccccc2)c2ccc(OCCN(CC)CC)cc2)cc1 | 78.9% | 95.6% | 99% | 96.2% | 86.6% | 70.9% | 93.7% | 65.5% | 66.3% | 52.2% | 95.4% | 18.9% | 81.1% | 87.2% | 70.6% | 80.1% | 43.5% | 60.9% | -0.741% (active) | 39.7% |
| CC1=C(C(=O)/C=C/c2ccc(N(C)C)cc2)C(c2ccccc2)NC(=S)N1 (stereo not given) | 93.3% | 93.8% | 103% | 106% | 108% | 96.6% | 91% | 106% | 101% | 119% | 107% | 92.1% | 108% | 100% | 107% | 97.8% | 110% | 97.1% | 99.7% | 101% |
| C/C(=N\Nc1cc(C)nc2ccc(Br)cc12)c1ccc([N+](=O)[O-])cc1 | 88.4% | 90% | 82.7% | 76.9% | 69.8% | 77% | 76.6% | 78.6% | 10% | 31.8% | 64.8% | 11.3% | 123% | 59.4% | 68.6% | 97.8% | 49.4% | -43.6% (active) | 107% | 84.6% |
| CCCCC[n+]1ccc(SCC(=O)N(C)c2ccc(Oc3ccccc3)cc2)c2ccccc21 | 90.3% | 106% | 107% | 115% | 107% | 99.9% | 63.3% | 96.2% | 102% | 20.9% | 112% | 25.4% | 84.8% | 110% | 115% | 116% | 91.4% | 107% | 96.2% | 102% |
| COc1cc(-c2n/c(=C\c3c(O)[nH]c4ccc(Cl)cc34)cc3c2=Nc2ccccc2-3)ccc1F | 17.2% | 60.5% | 66.5% | 3.23% (active) | 0.147% (active) | -26.3% (active) | 3.18% (active) | -52.2% (active) | -56.8% (active) | 7.9% (active) | -36.4% (active) | 13.4% | -66.4% (active) | -7.94% (active) | -78.7% (active) | -40.1% (active) | 43.1% | 54.6% | 58.1% | 14% |
